Data on eight compounds can be found in PubChem BioAssay (NCI).

About 83,000 compounds went through this panel and 20% of them were active in at least one assay; those are over-represented in the sample as a whole.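 Single-dose data. Exposure time 48 hours. Values below 10 considered active.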 Values without a mark were called inactive. The source made the active and inactive calls.

Common to all, as to assay: NCI-60 one-dose screen, 48 h (100 = growth as untreated, 0 = no growth, -100 = all killed)
Common to all, as to details: 10 µM unless noted

In test [1] the test system is SR leukemia.
For test [2], the system named is RPMI-8226 leukemia.
The subject of test [3] is OVCAR-8 ovarian.
The test system of test [4] is OVCAR-5 ovarian.
The test system of test [5] is OVCAR-4 ovarian.
The subject of test [6] is SK-OV-3 ovarian.
In test [7] the test system is IGROV1 ovarian.
Test [8] concerns OVCAR-3 ovarian.
The test system of test [9] is HS 578T breast.
Test [10] relates to NCI/ADR-RES ovarian.
Test [11] deals with T-47D breast.
For test [12], the system named is BT-549 breast.
Test [13] deals with MDA-MB-435 melanoma.
For test [14], the system named is SW-620 colon.
Test [15] relates to MCF7 breast.
Test [16] deals with HCT-116 colon.
The test system of test [17] is HCC-2998 colon.
In test [18] the test system is KM12 colon.

Regarding `CC[C@H](Nc1nc(N)nc(C)c1C#N)c1nc2cccc(NCCCCCC(=O)NO)c2c(=O)n1-c1ccccc1`, the growth in [1] was 67.9%; in test [2], 62%; in [3], 68.5%; in [4] it was 44.2%; in [5], 76.1%; in [6], 53.1%. In addition, the growth in test [7] was 9.52% (active); in test [8], 40.8%; in [9], 13.2%; in test [10], 96.2%; in [11] it was 1.28% (active); in [12], 39.4%. Also, the growth was 64.1% in [13]; 68.3% in test [14]; 31.5% in [15]; 71.3% in [16]; 87% in test [17]; 80.3% in test [18].
As to `CCC(CC)(N(CC(=O)O)CC(=O)O)C(CC)(CC)N(CC(=O)O)CC(=O)O`, the growth in [1] was 93.7%; in test [2], 82.7%; in test [3] it was 101%; in [4], 117%; in test [5] it was 101%; in [6], 104%. The growth in test [7] was 116%; in [8], 121%; in test [9] it was 118%; in test [10], 107%; in test [11] it was 96.3%; in test [12], 117%. Besides, the growth in test [13] is 126%; in [14], 112%; in test [15], 100%; in test [16], 110%; in [17] it was 98.1%; in test [18], 120%.
For the compound `N#Cc1c(-c2cccc([N+](=O)[O-])c2)cc(-c2ccc(Nc3nc(Nc4ccc(F)cc4)nc(Nc4ccc(F)cc4)n3)cc2)nc1N`, the growth in test [1] was 62.9%; in test [2] it was 52.3%; in test [3], 89.1%; in test [4] it was 102%; in [5], 114%; in test [6] it was 143%. Further, the growth in test [7] was 90.9%; in test [8], 100%; in test [9] it was 87.9%; in test [10], 101%; in test [11], 115%; in [12], 173%. In addition, the growth was 112% in test [13]; 108% in test [14]; 291% in [15]; 108% in test [16]; 113% in test [17]; 114% in [18].
As for `Cn1cc(C(=O)c2nc(-c3c[nH]c4ccc(Br)cc34)no2)c2cc(Br)ccc21`, the growth in test [1] is 6.41% (active); in test [2], 86.6%; in [3], 48.6%; in test [4], 82.7%; in [5] it was -0.341% (active); in [6], 87.7%. Besides, the growth in [7] is 69.5%; in test [8], 92.7%; in [9], 80.3%; in test [10], 56.1%; in test [11], 71.8%; in test [12] it was 79%. The growth in [13] is 63.3%; in test [14], -2.17% (active); in test [15], 38.8%; in test [16], 63.5%; in test [17] it was 103%; in test [18], 55.2%.
Regarding `NS(=O)(=O)c1ccc(N/C=C/C(=O)c2cc3ccccc3oc2=O)cc1`, the growth in test [1] was 78.1%; in test [2] it was 98.4%; in test [3], 104%; in [4] it was 106%; in test [5], 87.5%; in test [6], 83.4%. Moreover, the growth in test [7] is 91.5%; in test [8], 101%; in test [9], 92.4%; in test [10], 97.8%; in test [11], 89.1%; in [12], 95.5%. In addition, the growth in test [13] is 100%; in [14], 95.5%; in test [15], 68.8%; in test [16] it was 97.1%; in test [17] it was 109%; in [18], 98.2%.
As to `N#CC(C#N)N=Nc1ccc(Cl)cc1Cl`, the growth in [1] is 48.1%; in test [2], 50.8%; in test [3], 94%; in test [4] it was 104%; in test [5] it was 71.4%; in test [6], 77%. Moreover, the growth in test [7] was 89.5%; in test [8] it was 62%; in [9], 103%; in [10], 103%; in test [11], 24.3%; in test [12], 94.8%. Besides, the growth was 111% in [13]; 87.3% in [14]; 73.6% in [15]; 66.1% in [16]; 109% in [17]; 101% in test [18].
For the compound `C#Cc1cccc(Oc2ccc(NC(=O)CCl)cc2)c1`, the growth in test [1] is 13% [8.25 µM]; in test [2], 23.9% [8.25 µM]; in test [3], 31.4% [8.25 µM]; in test [4], 74.3% [8.25 µM]; in test [5], 7.96% [8.25 µM] (active); in test [6], 98.9% [8.25 µM]. Besides, the growth is -71.6% [8.25 µM] (active) in [7]; -76.8% [8.25 µM] (active) in test [8]; 80.7% [8.25 µM] in test [9]; 71.1% [8.25 µM] in [10]; 53.9% [8.25 µM] in [11]; 38.7% [8.25 µM] in [12]. For the same compound, the growth is 31.7% [8.25 µM] in test [13]; 15.9% [8.25 µM] in [14]; 13.5% [8.25 µM] in test [15]; -0.801% [8.25 µM] (active) in [16]; 83% [8.25 µM] in test [17]; 64.2% [8.25 µM] in [18].
For the compound `COc1cccc(/C=C/C(=O)c2cc3c(N)c(C(=O)Nc4ccccc4C)sc3nc2C)c1`, the growth in test [1] is 10.8%; in test [2] it was -20.8% (active); in test [3], -33.9% (active); in [4], 87.2%; in test [5], 70.9%; in test [6], 104%. In addition, the growth in [7] was 19.4%; in test [8], 3.31% (active); in test [9], 13.9%; in test [10], 10.1%; in [11], 56.2%; in test [12], 37.8%. For the same compound, the growth in test [13] was -26.3% (active); in [14], 1.68% (active); in test [15], 7.39% (active); in test [16], 41.8%; in test [17], 35.1%; in test [18], 27.4%.
